“And” between values parts separate entries of the source, which are not always exact repeats. Equal entries are not always repeated. Results filed as inconclusive are left out. The source made the active and inactive calls.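 The calls were made as follows, unless noted: active = normalized viability below 100% at a tested concentration; inactive = the rest.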
Experiments:
[1] = P. berghei load reduction in hepatocytes – cell-based, HepG2, luciferase luminescence, HepG2 viability, primary screen (AID 624349; in the data active = parasite load remaining mostly below about 12%, no sharp cut-off; inactive = mostly above about 10%;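 also: 100% = mean of DMSO negative control wells on the same plate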); details: P. berghei liver stage in HepG2, luciferase luminescence, concentration not given here; parasite load remaining: stronger effect = lower value; viability: measured here: HepG2 viability without parasites
[2] = system: Hepatitis C virus NS3 helicase; assay: blockers of NS3h binding to ssDNA – biochemical, fluorescence polarization, LOPAC1280 library, primary screen (AID 687035; in the data active = inhibition above about 37%); details: Purified HCV NS3 helicase, Cy5-dT15 ssDNA binding fluorescence polarization; stronger effect = higher value; concentration not given here
[3] = compounds altering Cy5-DNA-NS3h complex signal – biochemical, LOPAC1280, artefact control for HCV NS3 helicase inhibitor project (AID 687037; call rule not given here); details: Cy5-DNA-NS3h complex fluorescence interference counterscreen
[4] = system: Aerobactin synthetase IucA (Klebsiella pneumoniae); assay: inhibition of K. pneumoniae IucA enzyme – biochemical, Tocris library, absorbance (AID 1345561; call rule not given here;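 also: 100% = enzyme without compound and 0% = no enzyme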); details: purified IucA enzyme assay, absorbance (OD) read-out; stronger effect = lower value;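 tested at 8 µM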
[5] = viability loss in pontine glioma line – cell-based, SU-DIPG-XIII, MIPE5.0, CellTiter-Glo, qHTS, dose response (AID 1347064; cut-off not given, nearly all actives have AC50 up to about 23 µM); details: CellTiter-Glo ATP luminescence
[6] = growth inhibition of DIPG cells – cell-based, MIPE5.0 library, qHTS (AID 1347068; cut-off not given, nearly all actives have IC50 up to about 30 µM); details: SU-DIPG-XXV viability
[7] = viability loss with induced miR-34 in A549 – imaging, A549 dox-inducible miR-34, nuclei and caspase counts, primary screen (AID 1347080;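 active = compounds whose cell count with miR-34 switched on is under 0.7 times the count with it off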); details: A549 miR-34 inducible, Hoechst nuclei count, 48 h
[8] = blockers of cellular phospholipid synthesis – cell-based, LOPAC library, screen 4, primary screen (AID 1347384; call rule not given here); details: animal cells, phospholipid biosynthesis inhibition screen; at 10 µM
[9] = galactose survival enhancers in mitochondrial complex I cybrids – cell-based, galactose medium, ATP luminescence, primary screen (AID 1645843;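 active = z-score of at least 1.8 in each of two replicates, scored against plate mean and spread of sample wells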;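 also: positive z means more ATP and so rescue of galactose-driven cybrid death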); details: complex I mutant cybrid cells, 72 h, stronger effect = higher value
[10] = viability loss in pontine glioma line – cell-based, SU-DIPG-XIII, MIPE4.0, CellTiter-Glo, qHTS, dose response (AID 1347061; cut-off not given, nearly all actives have AC50 up to about 37 µM;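 also: cells exposed to compound for 48 hours before readout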); details: CellTiter-Glo ATP luminescence
[11] = viability loss in pontine glioma line – cell-based, JHH-DIPG-1, MIPE4.0, CellTiter-Glo, qHTS, dose response (AID 1347062; cut-off not given, nearly all actives have AC50 up to about 27 µM); details: JHH-DIPG-1 viability, CellTiter-Glo ATP luminescence
[12] = compounds altering HSF1 focus formation in cells – imaging, Selleck Cancer Library (AID 1347162; in the data active = plate-normalised HSF1 focus index below about 0.46); details: human cells, HSF1 nuclear foci imaging, at 10 µM; SSMD: measured here: HSF1 foci SSMD mean; cell count: measured here: cell number; plate-normalised HSF1 focus index: stronger effect = lower value
[13] = drug combination growth inhibition, ovarian cancer – cell-based, oncology-focused library, rucaparib conditional, profiling panel (AID 1508598); details: patient-derived ovarian cancer cells, CellTiter-Glo viability, 144 h, stronger effect = lower value
[14] = stronger effect = lower value, cell number ratio, induced over uninduced
[15] = measured here: relative caspase fold change +Dox/-Dox
[16] = measured here: total cells with miR-34 induction, stronger effect = lower value
[17] = measured here: total cells without miR-34 induction

## COc1cc(SC)ccc1C(=O)N1CCC(Cc2ccccc2)CC1
[1]
  parasite load remaining: 38.9% (inactive)
  viability: 67%
[2]
  inhibition: 1% (inactive)
[3]
  fluorescence ratio (interference): 1 (inactive)
[4]
  remaining activity: 78.3% (inactive)
[5]
  outcome: inactive
[6]
  outcome: inactive
[7]; [14]
  fold change: 1.03 (inactive) and 0.864 (inactive)
[7]; [15]
  fold change: 0.962 and 1.6
[7]; [16]
  cell count: 7280 and 6350
[7]; [17]
  cell count: 7040 and 7350
[8]
  outcome: inactive
[9]
  z-score: -0.91 (inactive) and -0.635 (inactive)

## CC(C)c1onc(-c2c(Cl)cccc2Cl)c1COc1ccc(/C=C/c2cccc(C(=O)O)c2)c(Cl)c1
[4]
  remaining activity: 99.1% (inactive)
[10]
  outcome: inactive
[11]
  outcome: inactive
[7]; [14]
  fold change: 0.989 (inactive)
[7]; [15]
  fold change: 1.32
[7]; [16]
  cell count: 5590
[7]; [17]
  cell count: 5650
[12]
  SSMD: 2.06
  cell count: 6870
  plate-normalised HSF1 focus index: 1.11 (inactive)
[13]; at 0.000305 µM, OCI-C5x cells, with rucaparib 10 µM, 100% = cells with rucaparib alone
  viability: 95.7% (active)
[13]; at 0.000305 µM, OCI-C5x cells, without rucaparib
  viability: 107% (inactive)
[13]; at 0.000305 µM, OCI-P5x cells, with rucaparib 20 µM, 100% = cells with rucaparib alone
  viability: 90.8% (active)
[13]; at 0.000305 µM, OCI-P5x cells, without rucaparib
  viability: 87.3% (active)
[13]; at 0.00122 µM, OCI-C5x cells, with rucaparib 10 µM, 100% = cells with rucaparib alone
  viability: 107% (inactive)
[13]; at 0.00122 µM, OCI-C5x cells, without rucaparib
  viability: 97.6% (active)
[13]; at 0.00122 µM, OCI-P5x cells, with rucaparib 20 µM, 100% = cells with rucaparib alone
  viability: 99.3% (active)
[13]; at 0.00122 µM, OCI-P5x cells, without rucaparib
  viability: 89.4% (active)
[13]; at 0.00488 µM, OCI-C5x cells, with rucaparib 10 µM, 100% = cells with rucaparib alone
  viability: 103% (inactive)
[13]; at 0.00488 µM, OCI-C5x cells, without rucaparib
  viability: 97.6% (active)
[13]; at 0.00488 µM, OCI-P5x cells, with rucaparib 20 µM, 100% = cells with rucaparib alone
  viability: 102% (inactive)
[13]; at 0.00488 µM, OCI-P5x cells, without rucaparib
  viability: 91.9% (active)
[13]; at 0.0195 µM, OCI-C5x cells, with rucaparib 10 µM, 100% = cells with rucaparib alone
  viability: 101% (inactive)
[13]; at 0.0195 µM, OCI-C5x cells, without rucaparib
  viability: 98.1% (active)
[13]; at 0.0195 µM, OCI-P5x cells, with rucaparib 20 µM, 100% = cells with rucaparib alone
  viability: 100% (inactive)
[13]; at 0.0195 µM, OCI-P5x cells, without rucaparib
  viability: 98.8% (active)
[13]; at 0.0781 µM, OCI-C5x cells, with rucaparib 10 µM, 100% = cells with rucaparib alone
  viability: 99.7% (active)
[13]; at 0.0781 µM, OCI-C5x cells, without rucaparib
  viability: 105% (inactive)
[13]; at 0.0781 µM, OCI-P5x cells, with rucaparib 20 µM, 100% = cells with rucaparib alone
  viability: 104% (inactive)
[13]; at 0.0781 µM, OCI-P5x cells, without rucaparib
  viability: 97.9% (active)
[13]; at 0.313 µM, OCI-C5x cells, with rucaparib 10 µM, 100% = cells with rucaparib alone
  viability: 97.6% (active)
[13]; at 0.313 µM, OCI-C5x cells, without rucaparib
  viability: 97.8% (active)
[13]; at 0.313 µM, OCI-P5x cells, with rucaparib 20 µM, 100% = cells with rucaparib alone
  viability: 106% (inactive)
[13]; at 0.313 µM, OCI-P5x cells, without rucaparib
  viability: 100% (inactive)
[13]; at 1.25 µM, OCI-C5x cells, with rucaparib 10 µM, 100% = cells with rucaparib alone
  viability: 102% (inactive)
[13]; at 1.25 µM, OCI-C5x cells, without rucaparib
  viability: 97.1% (active)
[13]; at 1.25 µM, OCI-P5x cells, with rucaparib 20 µM, 100% = cells with rucaparib alone
  viability: 103% (inactive)
[13]; at 1.25 µM, OCI-P5x cells, without rucaparib
  viability: 101% (inactive)
[13]; at 5 µM, OCI-C5x cells, with rucaparib 10 µM, 100% = cells with rucaparib alone
  viability: 76.1% (active)
[13]; at 5 µM, OCI-C5x cells, without rucaparib
  viability: 89.5% (active)
[13]; at 5 µM, OCI-P5x cells, with rucaparib 20 µM, 100% = cells with rucaparib alone
  viability: 99.6% (active)
[13]; at 5 µM, OCI-P5x cells, without rucaparib
  viability: 98.8% (active)
[9]
  z-score: -0.665 (inactive)

From PubChem BioAssay
